Sampled rows, rich in hits. Any-hit rate of the full collection: about 2.9%.
ATXN viability: Viability Counterscreen for Primary qHTS for Inhibitors of ATXN expression; S2 cells (HEK-293 line with an ATXN2-luciferase reporter) viability, CellTiter-Fluor protease fluorescence, 24 h; Potency, µM (highest dose often 56.7 µM), most hits filed as cytotoxic; hit rate 0.49% among 400,000; AID 651635, 2014; note: nearly all actives have a fitted effect of over 40% in size
Nrf2 activator: qHTS of Nrf2 Activators; AREc32 ARE-luciferase reporter (MCF7-derived line), luminescence, 24 h; hit rate 0.31% among 410,000; Potency, µM (top dose mostly 46.1 µM), inactives show at the highest dose activation, actives largely listed as activators; note: % of control where 0% means no effect; nearly all actives have a fitted effect of over 65% in size
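AREc32_Fluc, 1000 cells/well, OPTI-MEM + 5% FBS, o/n 37 deg C 5% CO2; 23 nL cpd by pin tool, 24 hr; Steady-Glo 30 min RT, luminescence.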
A549 tox: Nrf2 qHTS screen for inhibitors: counterscreen for cytotoxicity; A549 ARE-Fluc cells, CellTiter-Fluor viability, 18-24 h; Potency, µM (doses to about 46 µM), inactives show top-dose activity change, negative = cytotoxicity, most hits filed as inhibitors; hit rate 0.16% among 390,000; AID 504648, 2011; note: % is set by controls: 0 for no effect and ±100 for the full control effect
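Cytotoxicity counterscreen: CellTiter-Fluor fluorescence was measured in A549 ARE_Fluc cells after 18-24 h of compound exposure in a concentration series. The subsequent BugLite luminescent read reports ARE-luciferase activity.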
ATXN2 expr inh: Primary qHTS for Inhibitors of ATXN expression. hit rate 0.72% among 360,000. Potency, µM (highest dose often 57 µM), without a hit: at the highest dose activity change, negative = inhibition, hits mostly inhibitors. HEK-293 ATXN2-luciferase reporter, luminescence, 24 h; note: % is set by controls: 0 for no effect and ±100 for the full control effect; nearly all actives have a fitted effect of over 55% in size
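qHTS (up to 57 uM final) was run with 24 h compound exposure of reporter cells at 37 °C. Each well was multiplexed: SteadyGlo luminescence measured ATXN2-luciferase expression after a fluorogenic Gly-Phe-AFC viability readout (25 uM final).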
Nrf2 block: Nrf2 qHTS screen for inhibitors; Potency, µM (series often up to 46 µM), inactives show at the top dose activity change, negative = inhibition, most hits filed as inhibitors; A549 ARE-Fluc reporter, luciferase luminescence, 18-24 h; hit rate 2.1% among 360,000; note: % is set by controls: 0 for no effect and ±100 for the full control effect; nearly all actives have a fitted effect of over 60% in size
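Nrf2 activity is the BugLite luminescence, read 15 min after reagent at room temperature, following CellTiter-Fluor cytotoxicity readout (30 min, 37C). Compound titrations were applied for 18-24 h to 5000 A549 ARE_Fluc cells/well in 5% FBS OPTI-MEM.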
Starred values were filed as active, the others as inactive; i = inactive; ? = inconclusive; / = not tested or not shown; [ ] = another dose, or the depositor's remark. Calls come from the whole dose curve; as a rule, active = well fitted curve in the direction sought with a large enough effect; inconclusive = small, poorly fitted or top-dose-only effect, or another doubt; inactive = no such curve, though single readings can be large; an effect the other way counts as inactive or inconclusive. Potency is the fitted concentration of half-maximal effect.

SMILES	ATXN viability	Nrf2 activator	A549 tox	ATXN2 expr inh	Nrf2 block
CCc1ccc2oc(C(=O)NCCc3ccc(OC)c(OC)c3)cc(=O)c2c1	?	4.6%	-14.9%	?	?
CN(C)S(=O)(=O)c1cccc(NC(=O)CCc2nc3sc4c(c3c(=O)[nH]2)CCCC4)c1	?	1.5%	-15.7%	?	16.4µM*
CC(=O)c1ccccc1Oc1cc(NN2CCCCC2)c([N+](=O)[O-])cc1[N+](=O)[O-]	i	1.3%	-19.2%	-1.4%	25.9µM*
Nc1nc(CSC(=S)N2CCOCC2)nc(Nc2ccccc2)n1	i	11.6%	8.5%	92.7%	?
Cn1cc(CN2CCCC(C(=O)Nc3ccc(-c4cccc(F)c4)cc3)C2)cn1 (configuration not stated)	31.6µM*	-3.9%	0.5%	/	-3.9%
COc1ccc(CCNC(=O)Cn2nc(-c3ccc(Cl)cc3)ccc2=O)cc1OC	/	3.8%	1.2%	/	/
O=C(N/N=C\C=C\c1ccco1)c1cncc(Br)c1	i	12.6µM*	-2.7%	-1.7%	-22.6%
C=CCn1c(SCc2ccc(C(=O)Nc3nccs3)cc2)nnc1-c1ccc(C)c(Cl)c1	?	0.6%	-17.6%	?	20.6µM*
Cc1cc2nc(-c3ccc(SCC(=O)N4CCOCC4)nc3)[nH]c2cc1C	i	-0.8%	-1.4%	-5.0%	/
O=C(CNC(=O)c1ccccc1)N[C@H](C(=O)Nc1cc(C(F)(F)F)ccc1Cl)c1ccccc1	/	/	-3.0%	/	-11.6%
COc1ccc(NC(=O)COC(=O)c2c3c(nc4ccccc24)CCCC3)cc1	i	-1.0%	-10.7%	?	?
CC(C)C[C@@H]1NC(=O)[C@H](Cc2ccccc2)N(C)C(=O)[C@H](C)NC(=O)c2ccccc2NC(=O)[C@H](Cc2ccc(O)cc2)N(C)C1=O	i	4.0%	?	?	23.1µM*
O=[S+]([O-])(c1ccc2c(c1)OCCO2)N1CCN([S+](=O)([O-])c2c(F)cc(Br)cc2F)CC1	/	/	10.2%	/	-6.7%
Cn1cc(C[C@@H](N)C(=O)O)c2ccccc21	/	/	/	-4.0%[25.6 µM]	/
COc1cc(NC(=O)c2c(F)cccc2F)nc(OC)n1	i	3.1%	15.3%	0.6%	/
COc1ccc(OC)c(CCNC(=O)C(=O)Nc2ccc3nc4n(c(=O)c3c2)CCCCC4)c1	i	-0.6%	-3.2%	/	20.6µM*
O=C(NCCO)c1cccc(-c2cnc3c(Nc4cccc(OC(F)(F)C(F)F)c4)nccn23)c1	31.6µM*	-2.1%	/	?	/
Cc1c(C(=O)Nc2nccs2)sc2nc(-c3cccs3)cc(C(F)(F)F)c12	?	16.1%	-21.5%	25.1µM*	/
Cc1sc2ncnc(N3CCC(C(=O)Nc4ccc(S(N)(=O)=O)cc4)CC3)c2c1C	?	0.2%	10.0%	/	?
COc1ccc(-c2c(C3C4C=CCC(C)C4C(=O)N3Cc3ccccc3)ccc3ccccc23)cc1 (configuration not stated)	/	/	-6.4%	/	20.6µM*
Fc1ccc(-[n+]2nc(Nc3ccccc3)sc2-c2c3ccccc3cc3ccccc23)cc1	11.2µM*	-1.1%	?	25.1µM*	?
COC(=O)c1ccc(NC(=O)c2ccc(CN3CCOCC3)cc2)cc1	i	0.1%	-5.2%	-15.5%	9.2µM*
O=C(CNC(=O)c1ccncc1)OC(C(=O)Nc1cc(C(F)(F)F)ccc1Cl)c1ccccc1 (configuration not stated)	/	/	16.4%	/	?
CCCCCCNC(=O)O[C@H]1Cn2c(=O)ccc(=O)n2[C@@H]2CN(S(=O)(=O)c3ccc(C)cc3)C[C@]12O	20µM*	-5.7%	/	14.1µM*	/
CCN(CCO)CCCOc1ccc2c(Nc3cc(CC(=O)Nc4cccc(F)c4)[nH]n3)ncnc2c1	/	/	/	1.2%	/
SMILES	ATXN viability	Nrf2 activator	A549 tox	ATXN2 expr inh	Nrf2 block
CCC(C)Sc1ccc(-c2nc3cnccn3c2NC2CCCCC2)cc1 (configuration not stated)	/	-1.0%	-29.2%	?	23.1µM*
CC(C)=CCc1c(O)cc(O)c2c(=O)c3c(CC=C(C)C)c(O)ccc3oc12	25.1µM*	-1.8%	-17.4%	?	?
CCOC1OC(=O)C[C@H]1NC(=O)[C@@H]1CCCN1C(=O)[C@@H](NC(=O)c1ccc(N)c(Cl)c1)C(C)(C)C (some centres not stated)	/	/	/	50.9%	/
O=C(Nc1ccc(Cc2ccncc2)cc1)C1CC1	i	0.3%	0.5%	2.3%	9.3%
COc1ccc(NC(=O)c2cnc(SCC(=O)Nc3nc4ccc(C)cc4s3)n(C)c2=O)cc1	/	-0.7%	3.0%	/	/
CC(C)(C)c1ccc(C(=O)Nc2ccc(CN3CCS(=O)(=O)CC3)cc2)cc1	i	-0.7%	-11.0%	?	7.31µM*
O=C(ONc1ccc(N=NC(=O)c2ccccc2O)cc1)c1ccccc1	1.26µM*	-0.5%	-8.5%	-16.6%	?
CN(C)S(=O)(=O)c1cccc(C(=O)NC2CCCc3ccccc32)c1 (configuration not stated)	i	3.0%	-1.2%	6.4%	1.9%
Nc1nc(Cl)nc2c1ncn2C1CC(O)C(CO)O1 (configuration not stated)	i	2.8%	-1.0%	1.78µM*	?
CCOc1ccc(N2CC(c3nc4ccccc4n3Cc3ccccc3F)CC2=O)cc1 (configuration not stated)	i	1.6%	-17.6%	13.9%	?
CCc1ccc2[nH]c(=O)c(C(c3nnnn3CC3CCCO3)N3CCCc4ccccc43)cc2c1 (configuration not stated)	?	-0.5%	?	-6.4%	23.1µM*
CC(=O)c1sc(C(C)(C)C)cc1NC(=O)CCC(=O)O	i	-0.3%	3.4%	-8.6%	-27.6%
Cc1ccccc1C1(CC(=O)N2CCC[C@H]2C(N)=O)CC(=O)N(C2CCCC2)C1=O (some centres not stated)	i	/	/	/	/
COc1ccc2nc(N3C(=O)C(O)=C(C(=O)c4ccco4)C3c3ccc(C)o3)sc2c1 (configuration not stated)	i	11.4%	?	-1.7%	?
COc1ccc(/C=C(/C#N)C(=O)Nc2ccccc2C)cc1C(=O)O	i	3.2%	-0.5%	-2.8%	-15.0%
O=C(NNc1nc(-c2ccccc2)cs1)c1ccc(F)cc1	i	-0.3%	-2.1%	-0.6%	1.2%

Assay outcomes from PubChem.
